# Source: article PMC7862700, “An all-to-all approach to the identification of sequence-specific readers for epigenetic DNA modifications on cytosine”
# Columns and labels:
# Assay in all cases: DAPPL (digital affinity profiling via proximity ligation, sequencing); 10 mM Tris-HCl pH 7.5, 50 mM NaCl, 1 mM DTT, 4% glycerol, room temperature, 30 min; GST-TFs on glutathione beads, 16-mer random dsDNA library, 0.1% formaldehyde crosslink after washing; high values mean tight binding
# Conditions in all cases: protein: recombinant; tags: N-terminal GST; dsDNA, one strand shown
# FLI1 = target: T1, FLI1 (Homo sapiens, UniProt Q01543 1-452)
# T1 sequence: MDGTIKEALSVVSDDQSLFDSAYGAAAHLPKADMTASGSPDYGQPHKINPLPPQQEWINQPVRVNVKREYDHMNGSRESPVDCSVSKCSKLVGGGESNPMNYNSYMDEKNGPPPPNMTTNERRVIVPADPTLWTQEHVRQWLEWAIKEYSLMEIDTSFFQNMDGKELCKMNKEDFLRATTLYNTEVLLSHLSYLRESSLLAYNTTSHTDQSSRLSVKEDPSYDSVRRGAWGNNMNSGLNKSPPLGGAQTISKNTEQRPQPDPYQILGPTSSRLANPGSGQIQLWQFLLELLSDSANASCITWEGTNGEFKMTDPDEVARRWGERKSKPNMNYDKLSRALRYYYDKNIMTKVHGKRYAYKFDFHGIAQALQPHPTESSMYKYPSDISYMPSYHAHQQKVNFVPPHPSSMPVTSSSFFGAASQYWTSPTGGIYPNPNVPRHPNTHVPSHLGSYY
# Summary of the method: (§1)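 Beads coated with glutathione captured GST-fused human transcription factors that had been expressed in yeast, and the factors were then given DNA barcodes and pooled with a tag-only sample. The pools were incubated with 200 nmole of a random double-stranded 16-mer DNA library in Tris/NaCl/DTT/glycerol buffer for 30 min at room temperature, washed, crosslinked with 0.1% formaldehyde and proximity-ligated with BsaI/T4 ligase at 37 °C for 1 h. PCR amplification and Illumina NextSeq500 sequencing came last. Binding signal is each hexamer's read frequency for a factor divided by its frequency for the tag-only sample.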
# ELK1 = target: T2, ELK1 (Homo sapiens, UniProt P19419 1-428)
# T2 sequence: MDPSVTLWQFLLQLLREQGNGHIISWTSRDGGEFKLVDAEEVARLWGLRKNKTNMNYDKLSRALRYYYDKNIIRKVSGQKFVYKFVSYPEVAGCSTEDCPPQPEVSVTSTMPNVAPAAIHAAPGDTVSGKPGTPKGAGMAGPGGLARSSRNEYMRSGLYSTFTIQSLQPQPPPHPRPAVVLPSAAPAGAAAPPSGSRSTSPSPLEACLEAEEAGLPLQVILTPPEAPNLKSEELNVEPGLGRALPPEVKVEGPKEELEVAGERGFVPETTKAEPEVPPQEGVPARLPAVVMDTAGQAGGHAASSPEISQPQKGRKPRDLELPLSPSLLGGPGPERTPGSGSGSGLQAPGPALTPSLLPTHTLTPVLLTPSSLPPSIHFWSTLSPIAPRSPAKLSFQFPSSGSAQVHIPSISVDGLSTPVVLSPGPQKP
# Summary of the method: as §1
# GABPA = target: T3, GABPA (Homo sapiens, UniProt Q06546 1-454)
# T3 sequence: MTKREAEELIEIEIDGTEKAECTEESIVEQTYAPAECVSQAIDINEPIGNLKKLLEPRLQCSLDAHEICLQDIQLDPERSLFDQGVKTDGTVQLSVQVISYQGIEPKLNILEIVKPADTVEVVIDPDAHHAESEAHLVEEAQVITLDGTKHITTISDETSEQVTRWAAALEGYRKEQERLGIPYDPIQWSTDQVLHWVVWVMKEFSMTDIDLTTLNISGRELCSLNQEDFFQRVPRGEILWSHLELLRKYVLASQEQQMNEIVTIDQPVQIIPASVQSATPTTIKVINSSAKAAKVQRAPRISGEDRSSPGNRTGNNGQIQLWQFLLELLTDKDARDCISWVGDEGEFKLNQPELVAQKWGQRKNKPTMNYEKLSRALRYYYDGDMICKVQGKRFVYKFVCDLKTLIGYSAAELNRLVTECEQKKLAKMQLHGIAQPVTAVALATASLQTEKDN
# Summary of the method: as §1
# ERG = target: T4, ERG (Homo sapiens, UniProt P11308 1-479)
# T4 sequence: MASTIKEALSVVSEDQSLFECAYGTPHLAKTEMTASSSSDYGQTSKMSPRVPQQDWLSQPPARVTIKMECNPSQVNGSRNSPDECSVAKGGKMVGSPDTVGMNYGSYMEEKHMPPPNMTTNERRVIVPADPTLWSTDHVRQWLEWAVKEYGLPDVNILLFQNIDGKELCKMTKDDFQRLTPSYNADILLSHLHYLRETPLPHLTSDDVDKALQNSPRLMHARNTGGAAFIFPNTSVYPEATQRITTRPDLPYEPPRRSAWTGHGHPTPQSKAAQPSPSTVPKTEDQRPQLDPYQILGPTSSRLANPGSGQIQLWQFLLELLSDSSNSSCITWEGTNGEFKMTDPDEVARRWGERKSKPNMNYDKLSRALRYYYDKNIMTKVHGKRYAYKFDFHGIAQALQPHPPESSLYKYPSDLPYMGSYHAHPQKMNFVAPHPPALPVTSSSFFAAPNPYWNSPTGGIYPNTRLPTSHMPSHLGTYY
# Summary of the method: as §1
# ELF1 = ELF1 (Homo sapiens, UniProt P32519 1-619)
# Chain of ELF1 (P32519 whole entry): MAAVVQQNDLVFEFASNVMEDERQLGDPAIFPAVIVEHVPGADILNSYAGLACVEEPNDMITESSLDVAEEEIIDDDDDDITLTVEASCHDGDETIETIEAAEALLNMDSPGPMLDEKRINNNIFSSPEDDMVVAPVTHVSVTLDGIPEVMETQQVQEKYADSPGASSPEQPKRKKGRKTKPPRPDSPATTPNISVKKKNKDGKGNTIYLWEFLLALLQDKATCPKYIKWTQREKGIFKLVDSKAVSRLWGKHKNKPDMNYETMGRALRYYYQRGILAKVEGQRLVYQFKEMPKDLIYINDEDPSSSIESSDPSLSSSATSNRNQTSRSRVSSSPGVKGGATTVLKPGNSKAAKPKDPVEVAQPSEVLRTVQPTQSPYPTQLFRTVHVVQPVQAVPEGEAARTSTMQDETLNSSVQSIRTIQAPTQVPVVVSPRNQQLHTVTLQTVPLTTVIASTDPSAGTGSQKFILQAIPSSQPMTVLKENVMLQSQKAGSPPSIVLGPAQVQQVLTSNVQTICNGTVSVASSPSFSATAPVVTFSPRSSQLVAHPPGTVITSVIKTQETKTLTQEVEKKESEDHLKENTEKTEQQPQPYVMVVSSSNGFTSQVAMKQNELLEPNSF
# Summary of the method: as §1
# EHF = target: T5, EHF (Homo sapiens, UniProt Q9NZC4 1-300)
# T5 sequence: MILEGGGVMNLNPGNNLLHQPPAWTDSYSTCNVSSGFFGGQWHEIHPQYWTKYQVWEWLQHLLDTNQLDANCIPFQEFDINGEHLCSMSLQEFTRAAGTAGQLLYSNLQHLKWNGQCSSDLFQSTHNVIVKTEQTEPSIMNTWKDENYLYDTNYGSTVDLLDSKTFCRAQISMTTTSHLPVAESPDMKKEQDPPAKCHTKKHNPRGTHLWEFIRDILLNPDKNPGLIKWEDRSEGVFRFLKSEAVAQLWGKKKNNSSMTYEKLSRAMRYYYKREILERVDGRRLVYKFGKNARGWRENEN
# Summary of the method: as §1
# SPI1 = SPI1 (Homo sapiens, UniProt P17947 1-270)
# Summary of the method: as §1
# SPIB = SPIB (Homo sapiens, UniProt Q01892 1-262)
# Chain of SPIB (Q01892 whole entry): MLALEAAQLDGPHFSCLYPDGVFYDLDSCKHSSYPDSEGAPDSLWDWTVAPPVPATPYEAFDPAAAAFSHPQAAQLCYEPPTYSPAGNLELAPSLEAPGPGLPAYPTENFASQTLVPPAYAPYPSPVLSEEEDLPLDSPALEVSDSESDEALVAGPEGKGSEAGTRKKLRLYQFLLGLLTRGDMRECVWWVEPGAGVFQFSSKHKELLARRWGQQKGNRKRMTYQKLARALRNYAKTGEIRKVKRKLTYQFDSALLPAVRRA
# Summary of the method: as §1
# ELK3 = target: T6, ELK3 (Homo sapiens, UniProt P41970 1-407)
# T6 sequence: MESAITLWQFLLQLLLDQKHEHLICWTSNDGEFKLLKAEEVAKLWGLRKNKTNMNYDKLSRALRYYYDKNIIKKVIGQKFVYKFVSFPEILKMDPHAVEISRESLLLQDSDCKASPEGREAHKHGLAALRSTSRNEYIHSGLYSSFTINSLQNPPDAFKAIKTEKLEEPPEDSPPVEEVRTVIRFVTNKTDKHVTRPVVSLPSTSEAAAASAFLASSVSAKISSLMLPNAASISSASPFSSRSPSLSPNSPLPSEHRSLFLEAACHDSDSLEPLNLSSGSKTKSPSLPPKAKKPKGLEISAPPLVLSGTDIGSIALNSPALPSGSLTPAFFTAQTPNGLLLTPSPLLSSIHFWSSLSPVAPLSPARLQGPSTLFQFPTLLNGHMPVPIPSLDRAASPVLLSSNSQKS
# Summary of the method: as §1
sequence,measurement,setting,value
ATCCCT,binding signal,FLI1,"1.35 fold enrichment (6-mer frequency, TF over GST control)"
same,binding signal,ELK1,"1.28 fold enrichment (6-mer frequency, TF over GST control)"
same,binding signal,GABPA,"1.22 fold enrichment (6-mer frequency, TF over GST control)"
same,binding signal,ERG,"1.24 fold enrichment (6-mer frequency, TF over GST control)"
same,binding signal,ELF1,"1.31 fold enrichment (6-mer frequency, TF over GST control)"
same,binding signal,EHF,"1.22 fold enrichment (6-mer frequency, TF over GST control)"
same,binding signal,SPI1,"1.16 fold enrichment (6-mer frequency, TF over GST control)"
same,binding signal,SPIB,"1.27 fold enrichment (6-mer frequency, TF over GST control)"
same,binding signal,ELK3,"1.12 fold enrichment (6-mer frequency, TF over GST control)"
